PubChem BioAssay (NCATS)
Records with an inconclusive call do not appear. Unmarked numbers belong to inactive results. Calls come from the whole dose curve; as a rule, active = well fitted curve in the direction sought with a large enough effect; inconclusive = small, poorly fitted or top-dose-only effect, or another doubt; inactive = no such curve, though single readings can be large or run the other way. Where a SMILES comes first, the peptide text is derived from it. Bridges are numbered along the chain shown (N, C = ends). [ ]: non-standard residue; d: D form. hArg = N=C(N)NCCCC[C@H](N)C(=O)O; Mpa = O=C(O)CCS

What follows are compounds tested against Protein phosphatase 1D (Homo sapiens) (UniProt O15297) (assay: Rhodamine-PBP qHTS Assay for Modulators of WT P53-Induced Phosphatase 1 (WIP1) (AID 1347425)). Details: recombinant WIP1, Rhodamine-PBP phosphate fluorescence, real-time; series mostly up to 57.5 µM; activity change, negative = inhibition: at the top concentration.
From the text: Assay Provider (PI): Nathan Coussens Ph.D.
National Center for Advancing Translational Sciences (NCATS), Rockville, MD
National Institute of Health (NIH), Bethesda, Maryland
WT P53-Induced Phosphatase 1 (WIP1) is a member of the magnesium-dependent serine/threonine protein phosphatase (PPM) family and is induced by P53 in response to DNA damage. In several human cancers, the WIP1 protein is overexpressed, which is generally associated with a worse prognosis. Although WIP1 is an attractive therapeutic target, no potent, selective, and bioactive small-molecule modulator with favorable pharmacokinetics has been reported. Phosphatase enzymes are among the most challenging targets for small molecules because of the difficulty of achieving both modulator selectivity and bioavailability. Another major obstacle has been the availability of robust and physiologically relevant phosphatase assays that are suitable for high-throughput screening.
Here, we describe two orthogonal biochemical WIP1 activity assays that utilize phosphopeptides from native WIP1 substrates. We optimized a RapidFire MS assay to quantify the enzymatically dephosphorylated peptide reaction product in a 384-well format. Additionally, a redshifted Rhodamine-PBP fluorescence assay was optimized in a 1,536-well format to enable real-time WIP1 activity measurements through the detection of the orthogonal reaction product, Pi. We validated these two optimized assays by quantitative high-throughput screening against the National Center for Advancing Translational Sciences (NCATS) Pharmaceutical Collection and used secondary assays to confirm and evaluate inhibitors identified in the primary screen.
SEQUENCE No. (e.g., 1, 2, 3, etc.); […] (e.g., Cells, Incubation, Reagent, etc.); VALUE; DESCRIPTION
1; Reagent; 3 uL; WIP1 (6.7 nM), Rh-PBP (13.3 uM), columns 1-48
3; Library Compounds; 23 nL; NCATS Pharmaceutical Collection, column 5-48
4; Control Compounds; DMSO in column 2, GSK2830371 (57.5 uM, final) in 3-fold serial dilutions in column 3, GSK2830371 (1.15 uM, final) in column 4
5; Time; 1 hr; incubation
6; Detection; fluorescence (f0); ViewLux, excitation filter = 525 nm, emission filter = 598 nm
7; Reagent; 1 uL; VEPP-pS-QETFS (40 uM), columns 2-48
8; Detection; fluorescence (f1); ViewLux, excitation filter = 525 nm, emission filter = 598 nm
NOTES (numbers refer to sequence above)
1 & 2; Black medium binding Greiner 1536-well plates (# 789176-F); assay buffer: 50 mM Tris-HCl pH 7.5, 30 mM MgCl2, 1mM TCEP, 0.1 mM EGTA, 75 ug/mL BSA; dispensed with a BioRaptr liquid handler (Beckman Coulter).
3 & 4; Kalypsys pintool (equipped with 1536 pinhead, Wako USA) transfer. Tip wash sequence: DMSO, methanol, 3 sec vacuum dry.
5; Room temperature incubation.
7; VEPPL-pS-QETFS in assay buffer dispensed with a BioRaptr; final reaction conditions: 5 nM WIP1, 10 uM VEPPL-pS-QETFS, 10 uM Rh-PBP, 50 mM Tris-HCl pH 7.5, 30 mM MgCl2, 1 mM TCEP, 0.1 mM EGTA, 75 ug/mL BSA.
8; Measurement taken at 1 min intervals for 11 min. Delta readout = f1 - f0.

Sequence of Protein phosphatase 1D (Homo sapiens) (O15297 whole entry, looked up): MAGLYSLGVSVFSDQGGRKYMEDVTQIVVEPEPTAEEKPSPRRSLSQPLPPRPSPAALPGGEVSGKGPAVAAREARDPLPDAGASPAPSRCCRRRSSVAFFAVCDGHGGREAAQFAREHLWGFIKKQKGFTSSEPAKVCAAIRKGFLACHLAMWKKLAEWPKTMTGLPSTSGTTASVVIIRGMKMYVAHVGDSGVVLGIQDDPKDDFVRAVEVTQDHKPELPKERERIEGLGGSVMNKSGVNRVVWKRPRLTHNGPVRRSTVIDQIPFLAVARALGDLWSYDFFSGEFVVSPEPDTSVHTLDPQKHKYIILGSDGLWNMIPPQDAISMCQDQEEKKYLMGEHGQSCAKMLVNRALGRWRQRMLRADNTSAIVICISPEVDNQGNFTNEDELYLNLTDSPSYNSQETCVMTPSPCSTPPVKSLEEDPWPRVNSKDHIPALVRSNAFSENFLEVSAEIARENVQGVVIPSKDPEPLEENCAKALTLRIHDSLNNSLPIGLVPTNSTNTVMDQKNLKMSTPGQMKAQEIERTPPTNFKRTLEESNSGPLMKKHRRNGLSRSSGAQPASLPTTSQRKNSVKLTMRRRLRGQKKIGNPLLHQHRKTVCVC

Q: Which activity change, negative = inhibition does the source give for CCCCCCCCCCOc1cc2c(=O)c(C(=O)OCC)c[nH]c2cc1OCC here?
A: 9.27% [at 4.81 µM]

Q: How did the “activity change, negative = inhibition” value turn out when CC(=O)Nc1ccc(C(=O)O)cc1 was run?
A: 14.5%

Q: With CCN(CC)CCOC(=O)C(c1ccccc1)c1ccccc1 as the compound, how does the “activity change, negative = inhibition” value read?
A: -18.4%

Q: How did the “activity change, negative = inhibition” value turn out when CC[N+](CC)(CC(=O)Nc1c(C)cccc1C)Cc1ccccc1 was run?
A: 14.4%

Q: With Cc1c(C(=O)NCCO)[n+](=O)c2ccccc2n1[O-] as the compound, how does the “activity change, negative = inhibition” value read?
A: 8.96%

Q: Which “activity change, negative = inhibition” value does the source give for COc1ccccc1OCC(O)CO (stereo not given) here?
A: 2.32%

Q: With NC(=O)NC1NC(=O)NC1=O (stereo not given) as the compound, how does the “activity change, negative = inhibition” value read?
A: 17.2%

Q: NC(=O)[C@@H]1CSSCCC(=O)N[C@@H](CCCCN=C(N)N)C(=O)NCC(=O)N[C@@H](CC(=O)O)C(=O)N[C@@H](Cc2c[nH]c3ccccc23)C(=O)N2CCC[C@H]2C(=O)N1 ([Mpa][hArg]GDWPC-NH2; disulfide 1-7) was tested. Which “activity change, negative = inhibition” value did it give?
A: -1.18%

Q: With CCOc1ccc(C(=O)OCCN(CC)CC)cc1 as the compound, how does the “activity change, negative = inhibition” value read?
A: 2.91%

Q: Which “activity change, negative = inhibition” value does the source give for O=C(/C=C/c1ccccc1)OCc1ccccc1 here?
A: 8.58%

Q: C[N+](C)(C)CC(O)CC(=O)[O-] (stereo not given) was tested. Which “activity change, negative = inhibition” value did it give?
A: -19.3%

Q: CC(=O)N[C@@H](Cc1ccc(O)cc1)C(=O)O was tested. Which “activity change, negative = inhibition” value did it give?
A: -7.11%

Q: How did the “activity change, negative = inhibition” value turn out when CC(=O)NS(=O)(=O)c1ccc(N)cc1 was run?
A: 2.55%

Q: With CCCCC1(COC(=O)CCC(=O)O)C(=O)N(c2ccccc2)N(c2ccccc2)C1=O as the compound, how does the “activity change, negative = inhibition” value read?
A: -9.8%

Q: Which “activity change, negative = inhibition” value does the source give for O=c1[nH]cnc2nc[nH]c12 here?
A: -1.62%

Q: Which “activity change, negative = inhibition” value does the source give for CC(C)C[C@@H](N)C(=O)O here?
A: -0.541% [at 23.8 µM]

Q: CNc1c2c(nn1C)CCCC2 was tested. Which “activity change, negative = inhibition” value did it give?
A: 4.71%

Q: How did the “activity change, negative = inhibition” value turn out when Cc1cccc(C(=O)O)c1O was run?
A: -1.11%

Q: Which “activity change, negative = inhibition” value does the source give for NCC1CCC(C(=O)Oc2ccc(CCC(=O)O)cc2)CC1 (stereo not given) here?
A: 16.9%

Q: CCC(C)(CN(C)C)OC(=O)c1ccccc1 (stereo not given) was tested. Which “activity change, negative = inhibition” value did it give?
A: 4.48%

Q: Which “activity change, negative = inhibition” value does the source give for CC(=O)Nc1cccc(O)c1 here?
A: 10%

Q: How did the “activity change, negative = inhibition” value turn out when Cc1cc(NC(=O)C2=C(O)c3ccccc3S(=O)(=O)N2C)no1 was run?
A: 2.55%

Q: For C[n+]1ccccc1/C=N/O, which “activity change, negative = inhibition” value is on record?
A: -4.85%

Q: CC(C)CCCC(C)CCCC(C)CCCCC(C)CCCC(C)CCCC(C)C (stereo not given) was tested. Which “activity change, negative = inhibition” value did it give?
A: 4.27%

Q: Which “activity change, negative = inhibition” value does the source give for CC1CC(OC(=O)c2ccccc2O)CC(C)(C)C1 (stereo not given) here?
A: -6.57%

Q: Which “activity change, negative = inhibition” value does the source give for CC(=O)N1C[C@H](O)C[C@H]1C(=O)O here?
A: 4.94%

Q: CC(C)=CCC/C(C)=C/CO was tested. Which “activity change, negative = inhibition” value did it give?
A: 17.7%

Q: How did the “activity change, negative = inhibition” value turn out when COc1ccc(-c2cc(=O)c3c(O)cc(O[C@@H]4O[C@H](CO[C@@H]5O[C@@H](C)[C@H](O)[C@@H](O)[C@H]5O)[C@@H](O)[C@H](O)[C@H]4O)cc3o2)cc1O was run?
A: 21.4%

Q: How did the “activity change, negative = inhibition” value turn out when Cn1c(=O)c2c(ncn2CCO)n(C)c1=O was run?
A: -25.2%

Q: O=C(NCCCN1CCOCC1)c1ccc(Cl)cc1 was tested. Which “activity change, negative = inhibition” value did it give?
A: 12%

Q: For C=CCOc1ccccc1OCC(O)CNC(C)C (stereo not given), which “activity change, negative = inhibition” value is on record?
A: 4.56%

Q: With O=c1[nH]c(=O)n([C@H]2C[C@H](O)[C@@H](CO)O2)cc1I as the compound, how does the “activity change, negative = inhibition” value read?
A: 15.4%

Q: With CN(C/C=C/C#CC(C)(C)C)Cc1cccc2ccccc12 as the compound, how does the “activity change, negative = inhibition” value read?
A: 15.2%

Q: CC(=O)N(CC(O)CO)c1c(I)c(C(=O)NCC(O)CO)c(I)c(C(=O)NCC(O)CO)c1I (stereo not given) was tested. Which “activity change, negative = inhibition” value did it give?
A: 3.17%

Q: Which “activity change, negative = inhibition” value does the source give for CC1(c2ccccc2)OC(C(=O)O)=CC1=O (stereo not given) here?
A: 5.72%

Q: How did the “activity change, negative = inhibition” value turn out when CCCCCCCCCCCCCCCCN was run?
A: -4.71%

Q: How did the “activity change, negative = inhibition” value turn out when C[C@]1(Cn2ccnn2)[C@H](C(=O)O)N2C(=O)C[C@H]2S1(=O)=O was run?
A: 4.79%

Q: Which “activity change, negative = inhibition” value does the source give for O=C(O)Cc1cn(-c2ccccc2)nc1-c1ccc(Cl)cc1 here?
A: -19.1%

Q: Nc1c2c(nc3c1CCC3)CCCC2 was tested. Which “activity change, negative = inhibition” value did it give?
A: 5.72%

Q: With O=C(O)CNC(=O)c1ccccc1I as the compound, how does the “activity change, negative = inhibition” value read?
A: 12.7%
